Test [1] can be described thus: qHTS for differential inhibitors of proliferation of Plasmodium falciparum line HB3 (AID 1886).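 Also: parasites grown with compound for 72 h before SYBR Green readout.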 Also: potency is read from the fitted curve at half-maximal effect. The conditions noted are these: Potency: Plasmodium falciparum HB3 proliferation inhibition. In general terms: qHTS replaces the single test concentration by a dilution series.
Test [2] deals with Ferritin light chain (Equus caballus) (UniProt P02791). Kind of test: qHTS Validation Assay for Identification of Novel General Anesthetics (AID 2323). Also: series mostly up to about 77 µM. In short, it runs like this: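 Competitive displacement of profluorescent 1-aminoanthracene (1-AMA, 50% saturated solution in PBS) from 10 uM horse-spleen apoferritin. Compounds incubated 10 min at room temperature; fluorescence read at 380 nm excitation/535 nm emission, normalized to free 1-AMA and complex, fitted with four-parameter Hill equation.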
Sequence of Ferritin light chain (Equus caballus) (P02791 2-175 limits assumed): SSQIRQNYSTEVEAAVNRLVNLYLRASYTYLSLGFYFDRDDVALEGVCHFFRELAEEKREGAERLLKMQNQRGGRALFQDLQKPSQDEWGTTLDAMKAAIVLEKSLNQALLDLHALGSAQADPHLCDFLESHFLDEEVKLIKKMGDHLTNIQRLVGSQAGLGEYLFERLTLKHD

In test [3] the target is ATP-dependent DNA helicase Q1 (Homo sapiens) (UniProt P46063). Kind of test: qHTS Validation Assay for Inhibitors of RecQ-Like Dna Helicase 1 (RECQ1) (AID 2353). In short, it runs like this: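 50 nM RECQ1T1 preincubated 15 min with compound in Tris pH 8.0 buffer with MgCl2, DTT, Tween-20 and 2.5 ug/ml poly(dI-dC); started with 200 nM TAMRA/BHQ-2 forked duplex and 2 mM ATP. Unwinding read as fluorescence (525/598 nm), two reads 2 h apart.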
Sequence of ATP-dependent DNA helicase Q1 (Homo sapiens) (P46063 whole entry, looked up): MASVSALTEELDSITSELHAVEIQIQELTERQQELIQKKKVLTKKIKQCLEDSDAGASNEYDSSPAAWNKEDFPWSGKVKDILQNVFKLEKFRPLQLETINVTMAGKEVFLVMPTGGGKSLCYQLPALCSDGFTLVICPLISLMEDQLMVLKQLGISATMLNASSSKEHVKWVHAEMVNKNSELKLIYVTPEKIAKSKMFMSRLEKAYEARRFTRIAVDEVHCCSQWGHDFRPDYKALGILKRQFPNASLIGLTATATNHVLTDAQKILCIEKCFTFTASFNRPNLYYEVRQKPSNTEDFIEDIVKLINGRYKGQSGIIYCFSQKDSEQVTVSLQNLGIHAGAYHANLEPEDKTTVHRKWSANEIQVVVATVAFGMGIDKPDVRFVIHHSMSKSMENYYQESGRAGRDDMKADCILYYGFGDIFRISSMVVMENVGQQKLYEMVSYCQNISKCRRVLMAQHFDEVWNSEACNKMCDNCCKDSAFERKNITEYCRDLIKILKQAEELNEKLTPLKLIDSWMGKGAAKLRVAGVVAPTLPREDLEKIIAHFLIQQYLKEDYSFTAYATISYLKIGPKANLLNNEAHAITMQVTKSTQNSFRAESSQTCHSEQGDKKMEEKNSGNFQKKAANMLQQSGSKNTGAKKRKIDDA

Test [4] concerns the target RecQ-like DNA helicase BLM (Homo sapiens) (UniProt P54132). Description: qHTS Validation Assay for Inhibitors of Bloom's syndrome helicase (BLM) (AID 2364). In short, it runs like this:
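50 nM BLM preincubated 15 min at room temperature with compound in pH 8.0 Tris buffer containing 2.5 ug/ml poly(dI-dC); started with 200 nM TAMRA/BHQ-2 forked duplex and 2 mM ATP (final). Unwinding read as TAMRA fluorescence increase, two reads 2 h apart.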

A short description of test [5]: High Content Imaging Cell-Based qHTS for Inhibitors of the mTORC1 Signaling Pathway in MEF Cells (AID 2667). Also: potency is read from the fitted curve at half-maximal effect. A digest of the protocol: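 WT MEFs (Tsc2-/-, p53-/- re-expressing Tsc2), in DMEM + 10% FBS, were treated with compound for 24 h at 37 C. Cells were then fixed and stained for phospho-rpS6 Ser235/236 with propidium iodide as cell count. Values are % positive cells, with thresholds set against rapamycin-treated cells.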

Test [6] is described as follows: Cytometry Cell-Based qHTS for Inhibitors of the mTORC1 Signaling Pathway in MEF cells (AID 2668).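 Also: Tsc2-/- p53-/- mouse embryonic fibroblasts stably re-expressing wild-type Tsc2; percent cells positive for phospho-rpS6 Ser235/236 relative to propidium iodide stain; series mostly up to about 38 µM.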 In short, it runs like this:
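WT MEFs (Tsc2-/-, p53-/- stably re-expressing WT Tsc2) in DMEM + 10% FBS received compounds 24 hrs after plating, for 24 hrs at 37 degree Celsius. Fixed cells stained with Alexa-488 anti-phospho-rpS6 Ser235/236 and propidium iodide; laser-scanning cytometry read-out.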

Test [7] in a line: Validation screen for small molecules that induce DNA re-replication in MCF 10A normal breast cells (AID 463097). Also: nearly all actives have a fitted effect of over 60% in size. A digest of the protocol:
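Readout: Hoechst nuclear fluorescence intensity, 405 ex / 500-530 em, by scanning plate imager; re-replication scored as increase in nuclei with elevated DNA content. Cells exposed to compound 48 hr, 37 C, 5% CO2 beforehand.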

The target in test [8] is Ubiquitin carboxyl-terminal hydrolase 2 (Homo sapiens) (UniProt O75604). Kind of test: qHTS Validation Assay for Inhibitors of Ubiquitin-specific Protease USP2a Using CHOP2 as the Reporter (AID 463106). A digest of the protocol:
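USP2 core (10 nM final) was preincubated with compound 30 min at RT in pH 8.0 Tris/CaCl2/beta-ME/CHAPS buffer. Ub-CHOP2 and reporter substrate (25 nM final each) were then added, with fluorescence (Ex 485/Em 531) read after 60 min. Data were normalized to NEM full inhibition and fitted to concentration-response curves.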

For test [9], the target named is DNA polymerase III PolC-type (Bacillus subtilis (strain 168)) (UniProt P13267). Kind of test: qHTS Validation Assay for the Inhibitors of DNA Replication in Gram-Positive Bacteria (AID 485295).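 Also: PicoGreen fluorescence of double-stranded DNA made on primed circular M13 template; series mostly up to about 57 µM.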 A digest of the protocol:
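Reconstituted B. subtilis holoenzyme (Pol III, beta clamp, SSB, primase) was preincubated with compound at room temperature, then given single-stranded circular M13Gori plus dNTPs and NTPs. EDTA-containing PicoGreen stopped the reaction, and dsDNA product was read by fluorescence.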

Test [10] deals with Tumor susceptibility gene 101 protein (Homo sapiens) (UniProt Q99816). Kind of test: qHTS Validation Assay for Iinhibitors of HIV-1 Budding by Blocking the Interaction of PTAP/TSG101 (AID 485342; calls by dose curve). A digest of the protocol:
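Tsg101 binding domain (10 uM final) in pH 7.5 HEPES/NaCl/Tween 20/EDTA/TCEP buffer was mixed with pin-transferred compounds, then FITC-labeled PTAP peptide (50 nM final) was added; after 20 min at r.t., fluorescence polarization was read.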

For test [11], the target named is Beta-2 adrenergic receptor (Homo sapiens) (UniProt P07550). Kind of test: qHTS validation assay of beta-arrestin-biased ligands of beta2-adrenergic receptor (AID 485366). A digest of the protocol: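 Luminescence from a tTA-responsive luciferase, induced when recombinant beta-arrestin is recruited to recombinant beta2-AR, served as the agonism signal. Cells were exposed to compound for 18 hr at 37 degrees C; titrations spanned up to 46 microM.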
Sequence of Beta-2 adrenergic receptor (Homo sapiens) (P07550 whole entry, looked up): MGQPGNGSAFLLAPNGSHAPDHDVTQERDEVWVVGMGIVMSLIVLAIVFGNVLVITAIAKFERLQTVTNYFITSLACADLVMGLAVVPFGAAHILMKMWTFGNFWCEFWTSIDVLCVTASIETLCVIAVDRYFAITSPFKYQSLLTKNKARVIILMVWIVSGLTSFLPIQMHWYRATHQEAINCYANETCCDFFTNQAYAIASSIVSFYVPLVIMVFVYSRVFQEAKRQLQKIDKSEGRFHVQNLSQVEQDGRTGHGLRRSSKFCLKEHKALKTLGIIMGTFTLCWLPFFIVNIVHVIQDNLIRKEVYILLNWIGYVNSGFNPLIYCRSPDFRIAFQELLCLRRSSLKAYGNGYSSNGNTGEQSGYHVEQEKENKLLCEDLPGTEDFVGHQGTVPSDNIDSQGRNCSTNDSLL

A short description of test [12]: High Content Imaging Cell-Based qHTS for Inhibitors of the mTORC1 Signaling Pathway in MEF (Tsc2-/-, p53-/-) Cells (AID 2666). Also: potency is read from the fitted curve at half-maximal effect. In short, it runs like this: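 Phospho-rpS6 (Ser235/236) immunofluorescence, normalized and scored as % positive cells using rapamycin and DMSO controls, was read in empty-vector Tsc2-/-, p53-/- MEFs after 24 h compound exposure at 37 C; propidium iodide counted cells.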

A short description of test [13]: Validation screen for inhibitors of Lassa infection (AID 463096; calls by dose curve).
The target of test [14] is ATP-dependent 6-phosphofructokinase (Trypanosoma brucei brucei) (UniProt O15648). Description: qHTS Validation Assay to Find Inhibitors of T. brucei phosphofructokinase (AID 485368). A digest of the protocol:
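Activity was normalized between 1x (1.25 nM) PFK wells as no inhibition and enzyme-free wells as full inhibition, from luminescence after ADP-Glo detection of ADP made from 0.5 mM F6P and 0.1 mM ATP over 45 min.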

The nature of test [15]: qHTS Validation Assay to Find Inhibitors of Chronic Active B-Cell Receptor Signaling (AID 485345; active = well fitted curve in the direction sought with a large enough effect in the main read-out, with a control signal flat, not every such curve was filed as active). In short, it runs like this:
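TMD8 ABC-DLBCL cells stably carrying doxycycline-inducible IkappaBalpha–green luciferase fusion plus unfused red luciferase; compounds 46 uM to 3 nM, 4 h at 37C with doxycycline. Corrected green/red luminescence ratio normalized to 10 uM MG-132 and basal cell wells; curves fitted.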

A short description of test [16]: Cytometric Cell-Based qHTS for Inhibitors of the mTORC1 Signaling Pathway in MEF (Tsc2-/-, p53-/-) Cells (AID 2660). Also: potency is read from the fitted curve at half-maximal effect. A digest of the protocol:
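Percent of cells positive for normalized phospho-S6 staining is reported, with the cutoff set from rapamycin (7.5 nM) versus DMSO wells. Tsc2-/-, p53-/- MEFs received compound for 24 hrs.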

Results filed as inconclusive are left out. Active and inactive are the calls of the source. Unless noted, calls follow the shape of the dose curve; as a rule, active = well fitted curve in the direction sought with a large enough effect; inconclusive = small, poorly fitted or top-dose-only effect, or another doubt; inactive = no such curve, though single readings can be large; an effect the other way counts as inactive or inconclusive.

Sequence of Ubiquitin carboxyl-terminal hydrolase 2 (Homo sapiens) (O75604 whole entry, looked up): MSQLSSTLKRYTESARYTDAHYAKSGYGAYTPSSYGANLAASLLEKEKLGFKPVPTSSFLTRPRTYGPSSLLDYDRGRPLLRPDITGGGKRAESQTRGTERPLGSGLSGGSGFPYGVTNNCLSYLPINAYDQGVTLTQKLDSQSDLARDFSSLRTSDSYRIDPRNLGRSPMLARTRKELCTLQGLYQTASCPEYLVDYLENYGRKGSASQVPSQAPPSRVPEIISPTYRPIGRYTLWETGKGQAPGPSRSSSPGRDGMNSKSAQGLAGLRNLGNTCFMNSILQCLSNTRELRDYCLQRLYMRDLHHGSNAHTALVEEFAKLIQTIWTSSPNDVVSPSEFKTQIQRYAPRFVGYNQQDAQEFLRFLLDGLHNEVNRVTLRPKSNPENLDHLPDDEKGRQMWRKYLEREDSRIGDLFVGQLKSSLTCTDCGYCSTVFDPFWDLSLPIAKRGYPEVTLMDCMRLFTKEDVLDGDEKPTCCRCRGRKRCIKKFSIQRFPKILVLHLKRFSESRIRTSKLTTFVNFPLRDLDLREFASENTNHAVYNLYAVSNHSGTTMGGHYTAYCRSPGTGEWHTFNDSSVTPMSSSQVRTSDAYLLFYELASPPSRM
Sequence of Tumor susceptibility gene 101 protein (Homo sapiens) (Q99816 whole entry, looked up, the tested form may be a part): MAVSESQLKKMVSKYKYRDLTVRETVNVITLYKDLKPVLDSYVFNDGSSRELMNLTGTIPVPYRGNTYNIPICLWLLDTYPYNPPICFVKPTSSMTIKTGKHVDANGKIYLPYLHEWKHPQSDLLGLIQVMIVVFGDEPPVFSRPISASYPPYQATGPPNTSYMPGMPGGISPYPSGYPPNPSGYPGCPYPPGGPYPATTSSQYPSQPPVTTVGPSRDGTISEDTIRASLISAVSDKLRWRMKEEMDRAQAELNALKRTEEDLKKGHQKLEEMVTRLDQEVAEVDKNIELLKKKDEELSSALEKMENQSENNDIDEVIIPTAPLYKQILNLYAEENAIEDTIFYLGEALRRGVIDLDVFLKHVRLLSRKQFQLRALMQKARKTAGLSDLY
Sequence of DNA polymerase III PolC-type (Bacillus subtilis (strain 168)) (P13267 whole entry, looked up): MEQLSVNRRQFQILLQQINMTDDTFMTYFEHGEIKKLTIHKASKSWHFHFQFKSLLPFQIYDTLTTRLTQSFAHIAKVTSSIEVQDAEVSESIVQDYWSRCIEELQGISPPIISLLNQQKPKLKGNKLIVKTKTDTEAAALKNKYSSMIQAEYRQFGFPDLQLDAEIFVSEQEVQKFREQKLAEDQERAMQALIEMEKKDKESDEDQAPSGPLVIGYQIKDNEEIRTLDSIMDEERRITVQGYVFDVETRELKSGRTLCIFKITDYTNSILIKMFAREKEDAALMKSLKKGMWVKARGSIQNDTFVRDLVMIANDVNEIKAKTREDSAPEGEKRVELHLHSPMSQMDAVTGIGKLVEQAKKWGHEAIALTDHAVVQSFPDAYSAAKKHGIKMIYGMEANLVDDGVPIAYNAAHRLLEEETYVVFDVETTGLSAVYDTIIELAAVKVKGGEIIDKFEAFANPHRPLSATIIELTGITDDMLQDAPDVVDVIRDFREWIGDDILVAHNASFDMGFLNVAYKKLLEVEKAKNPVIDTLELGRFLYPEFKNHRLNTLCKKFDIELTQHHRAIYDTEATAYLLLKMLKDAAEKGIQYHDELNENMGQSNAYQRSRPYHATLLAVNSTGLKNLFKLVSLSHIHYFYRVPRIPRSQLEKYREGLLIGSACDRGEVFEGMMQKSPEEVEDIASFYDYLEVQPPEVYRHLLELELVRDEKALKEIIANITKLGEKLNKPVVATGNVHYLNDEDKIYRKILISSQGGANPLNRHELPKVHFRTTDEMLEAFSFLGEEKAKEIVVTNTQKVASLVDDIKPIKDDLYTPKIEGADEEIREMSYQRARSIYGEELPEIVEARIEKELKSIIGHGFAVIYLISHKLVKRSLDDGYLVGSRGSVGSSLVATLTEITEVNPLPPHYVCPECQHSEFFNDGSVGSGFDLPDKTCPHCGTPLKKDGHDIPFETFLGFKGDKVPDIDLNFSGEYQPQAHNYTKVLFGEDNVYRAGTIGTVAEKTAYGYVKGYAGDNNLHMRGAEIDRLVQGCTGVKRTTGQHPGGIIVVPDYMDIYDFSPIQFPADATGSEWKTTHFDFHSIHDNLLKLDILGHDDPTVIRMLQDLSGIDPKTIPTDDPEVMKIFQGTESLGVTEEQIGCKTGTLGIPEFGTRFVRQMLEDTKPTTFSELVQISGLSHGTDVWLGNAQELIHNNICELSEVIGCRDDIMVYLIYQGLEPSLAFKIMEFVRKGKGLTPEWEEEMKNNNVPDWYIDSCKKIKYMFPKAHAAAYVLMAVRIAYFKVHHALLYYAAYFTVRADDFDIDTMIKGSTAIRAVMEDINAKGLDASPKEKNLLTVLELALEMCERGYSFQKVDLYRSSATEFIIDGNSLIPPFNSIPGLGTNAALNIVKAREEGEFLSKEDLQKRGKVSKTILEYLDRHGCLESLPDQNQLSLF
Sequence of ATP-dependent 6-phosphofructokinase (Trypanosoma brucei brucei) (O15648 whole entry, looked up): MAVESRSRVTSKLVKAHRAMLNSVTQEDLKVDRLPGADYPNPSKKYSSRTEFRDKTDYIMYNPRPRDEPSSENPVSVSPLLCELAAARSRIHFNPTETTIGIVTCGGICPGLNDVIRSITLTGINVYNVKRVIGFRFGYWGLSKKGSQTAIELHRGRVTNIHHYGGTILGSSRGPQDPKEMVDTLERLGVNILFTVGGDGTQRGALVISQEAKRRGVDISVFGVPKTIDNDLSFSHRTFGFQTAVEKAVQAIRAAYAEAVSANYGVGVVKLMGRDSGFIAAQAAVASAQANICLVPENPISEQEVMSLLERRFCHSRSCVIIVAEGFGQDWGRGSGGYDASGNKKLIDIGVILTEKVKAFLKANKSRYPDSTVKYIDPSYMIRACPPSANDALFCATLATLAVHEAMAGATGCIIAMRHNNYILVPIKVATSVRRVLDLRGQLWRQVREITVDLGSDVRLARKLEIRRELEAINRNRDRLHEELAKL

With `C[C@H](N)CN1CCc2ccc(Br)cc21`, in [1], the Potency is 11.2 µM (active). In addition, the compound was called inactive in [2], in [10] and in [11]. Also, the Potency result in test [3], in test [4], in test [5], in [6], in test [7] and in [8] was “inactive” throughout. The Potency result in test [9] is “inactive”.
`NCC(CP(=O)(O)O)c1ccc(Cl)cc1` (stereo not given): the Potency result in test [1], in test [3], in test [4], in test [12], in test [5] and in test [13] was “inactive” each time. In addition, the Potency entry in test [7], in test [8], in test [9] and in test [14] was “inactive” in each case. The compound was classed as inactive in test [2] and in test [10].
Take `CN(C(=O)Cc1ccc(Cl)c(Cl)c1)C(CN1CCCC1)c1cccc(OCC(=O)O)c1` (stereo not given): the Potency entry in test [1], in test [3], in test [4], in test [12], in test [5] and in [6] was “inactive” each time. Moreover, the Potency entry in test [13], in [7], in test [8], in test [9], in test [15] and in [14] was “inactive” each time. The compound was classed as inactive in test [2], in [10] and in [11].
Turning to `CCCn1c(C)c(C(=O)c2ccc3ccccc3c2)c2ccccc21`, the Potency in [1] was 12.6 µM (active). Besides, the compound was called inactive in test [2], in test [10] and in test [11]. The Potency result in [3], in test [16], in [12], in [5], in test [13] and in test [8] was “inactive” each time. Moreover, the Potency entry in [9] was “inactive”.
Regarding `CC(N)Cc1c[nH]c2ccc(OCc3cccs3)cc12` (stereo not given), the Potency in test [1] was 11.2 µM (active); in test [5], 13.1 µM (active). Besides, the compound was classed as inactive in [2], in test [10] and in [11]. Moreover, the Potency result in [3], in test [4], in [16], in test [12], in [13] and in [7] was “inactive” throughout. Moreover, the Potency entry in test [8], in test [9], in [15] and in [14] was “inactive” each time.
`NC(=O)c1cc(N2CC2)c([N+](=O)[O-])cc1[N+](=O)[O-]`: the Potency entry in [1], in test [3], in test [16], in test [5], in test [13] and in [7] was “inactive” each time. Also, the Potency result in test [8], in test [9], in test [15] and in test [14] was “inactive” in each case. Besides, the compound was classed as inactive in [2] and in [10].
Regarding `CC1(C(=O)O)C2CCC(O2)C1(C)C(=O)O` (stereo not given), the Potency in [1] is 2.24 µM (active); in [16], 13.1 µM (active); in test [12], 18.5 µM (active); in test [5], 3.69 µM (active). In addition, the call in test [2], in test [10] and in test [11] was inactive. Besides, the Potency entry in [3], in test [8], in [9] and in [14] was “inactive” each time.
As for `COc1ccc(CNC(=O)/C=C/c2ccc3[nH]cc(CCN(C)C)c3c2)cc1`, the Potency in test [1] was 10 µM (active). For the same compound, the compound was called inactive in test [2] and in test [10]. Further, the Potency result in test [3], in test [4], in [16], in [5], in test [13] and in test [7] was “inactive” each time. For the same compound, the Potency result in [8], in test [9], in [15] and in test [14] was “inactive” in each case.
Consider `NC(=O)COc1c(F)cc(SCCNS(=O)(=O)c2ccccc2)cc1F`, for which the Potency result in test [1], in test [3], in test [4], in [16], in test [5] and in test [6] was “inactive” throughout. The Potency result in test [13], in test [7], in test [8] and in [9] was “inactive” each time. Further, the compound was classed as inactive in test [2] and in test [11].
For `C=CCN1CCC23c4c5ccc(O)c4O[C@H]2C(=O)CC[C@@]3(O)C1C5` (stereo not given in full), the Potency entry in test [1], in [3], in [12], in test [5], in test [6] and in test [13] was “inactive” each time. The Potency entry in test [7], in [8], in [9], in test [15] and in test [14] was “inactive” in each case. The compound was called inactive in test [2] and in test [10].

The record behind these values is PubChem BioAssay (NCATS).
